Source: PubChem
RE007 growth inh: qHTS Assay for Inhibitors of the HIV-1 protein Vpr | Potency, µM (series often up to 92.2 µM), usual class: inhibitors | 360,000 tested, 0.21% active | AID 651644, 2012 | S. pombe RE007 Vpr strain, BacTiter-Glo ATP luminescence, 24 h; active means well fitted falling curve with a large enough effect; inconclusive means small, poorly fitted or top-dose-only effect; inactive means no such curve, though single readings can be large or run the other way; further: nearly all actives have a fitted effect of over 50% in size
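Fission yeast strain RE007, carrying one chromosomally integrated HIV-1 vpr copy, was seeded at OD 0.01 in PMG+AL medium with 23 nL pinned compound. After 24 h at 30 °C and 99% humidity, viability was read by BacTiter-Glo luminescence.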
FMDV inh: High Throughput Screening for Foot and Mouth Disease Virus Antivirals; 410,000 tested, 1.2% active; Potency, µM (titrated, usually from 57.9 µM), hits mostly inhibitors; FMDV antiviral cell-based qHTS; calls by dose curve; tested in HEK293T cells; further: read-out not given here; nearly all actives have a fitted effect of over 45% in size
Tb PYK inh: qHTS of Trypanosoma Brucei Inhibitors; pyruvate kinase (Trypanosoma brucei), Q57TT1; TbPYK enzyme, Kinase-Glo Plus ATP luminescence, 45 min; Potency, µM (series often up to 76.8 µM), actives largely listed as inhibitors; 410,000 tested, 0.12% active; AID 624173, 2012; further: nearly all actives have a fitted effect of over 50% in size
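Assay buffer: 50 mM TEA pH 7.2, 100 mM KCl, 10 mM MgCl2, 0.05% BSA, 0.01% Tween-20. Pyruvate kinase from T. brucei plus substrate met compound, then ADP (130 uM final). Luminescence was read post 45 min RT.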
Sm TGR block: qHTS Assay for the Inhibitors of Schistosoma Mansoni Peroxiredoxins; purified TGR, DTNB reduction, TNB absorbance 405 nm; Potency, µM (doses to about 114 µM), usual class: inhibitors; 360,000 tested, 3% active; AID 485364, 2010; further: nearly all actives have a fitted effect of over 60% in size
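TGR 20 nM + NADPH 100 uM (dispensed conc.), cpd preinc 15 min RT; start with NADPH (500 uM addition) then DTNB (15 mM addition). Kinetic TNB absorbance, 405 nm filter. Four-parameter Hill fit across titration.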
Of the large screens only hits and unclear results are named; the others gave an inactive call. This is a sample that favours compounds with a hit; in the whole collection about 3.7% have one here. Unless noted, the call rests on the fitted dose curve; in most records, active means well fitted curve in the direction sought with a large enough effect; inconclusive means small, poorly fitted or top-dose-only effect, or another doubt; inactive means no such curve, though single readings can be large; an effect the other way counts as inactive or inconclusive.

O=C(c1ccco1)N1CCN(c2nc(C(F)(F)F)nc3c2nnn3Cc2ccccc2)CC1	FMDV inh 14µM
Cc1cc2c(n1-c1ccc(C(=O)O)cc1)CCCCC2	Sm TGR block 25µM (no result: RE007 growth inh, FMDV inh, Tb PYK inh)
Cc1onc(-c2ccccc2)c1C(=O)Nc1ccc(OC(C)C)cc1	FMDV inh 0.708µM
COc1cc(C2CC(=O)N(c3ccccc3)C3=C2C(=O)OC3)cc(OC)c1OC (configuration not stated)	none (no result: RE007 growth inh)
COc1cc(C2Nc3cccc4cccc(c34)N2)ccc1OC(C)=O	Sm TGR block inconclusive
COc1ccc(CNC(=O)CCS(=O)(=O)c2cccc3nonc23)cc1	Sm TGR block 13µM
O=C(c1cnn2cccnc12)N1CCOc2ccc(C(O)C(c3ccccc3)c3ccccc3)cc2C1 (configuration not stated)	none (no result: RE007 growth inh, Tb PYK inh, Sm TGR block)
Nc1c(S(=O)(=O)c2cccs2)c2nc3ccccc3nc2n1/N=C/c1cccc(O)c1	FMDV inh 39.8µM
COc1cc2c(cc1OC)CN(c1ccc([N+](=O)[O-])cc1C#N)CC2	FMDV inh 32µM
O=C(c1ccccc1Cl)N(Cc1ccco1)c1ccccn1	none (no result: RE007 growth inh)
CCCCCCCCCCCCCCCC(=O)OC[C@@H](NC(=O)C(Cl)Cl)[C@H](O)c1ccc([N+](=O)[O-])cc1	none (no result: RE007 growth inh, FMDV inh, Sm TGR block)
COc1ccc(CCNC(=O)CSc2ccc(-c3ccco3)nn2)cc1OC	Sm TGR block 17.8µM
C=CCn1c(SCC(=O)c2cccs2)nc2sc(CC)cc2c1=O	FMDV inh 20µM (no result: Tb PYK inh)
O=C(OCc1ccco1)c1ccc(S(=O)(=O)N2CCCCC2)cc1	Sm TGR block 7.08µM
CCc1ccc(NC(=O)CN2C(=O)c3cccc4cccc2c34)cc1	none (no result: RE007 growth inh)
COc1ccc(-c2nnc3ccc(SCC(=O)NCc4ccco4)nn23)cc1	Sm TGR block 39.8µM
C=CCc1ccc(O)c(-c2ccc(O)c(CC=C)c2)c1	RE007 growth inh inconclusive, FMDV inh inconclusive, Sm TGR block 45µM
Cc1ccc(CNc2ccc(O)cc2)cc1	Sm TGR block 11.2µM
COc1ccc(C(=O)n2nnc3ccccc32)cc1OC	Sm TGR block 6.3µM
S=c1[nH]nc(-c2cccs2)n1C1CCCCC1	Tb PYK inh 7.1µM
Cc1ccc(-n2ccnc(NCCc3ccc(S(N)(=O)=O)cc3)c2=O)cc1C	none (no result: RE007 growth inh)
O=C(Nc1ccc(F)cc1)c1cccc(N2CCCS2(=O)=O)c1	none (no result: RE007 growth inh)
O=C(NCC(c1cccnc1)N1CCc2ccccc2C1)C(=O)Nc1ccccc1 (configuration not stated)	none (no result: RE007 growth inh)
CCC(=O)OC1(C)C(=O)C2=COC(c3ccc(OC)cc3)=CC2=C(Br)C1=O (configuration not stated)	RE007 growth inh inconclusive, Sm TGR block 11.2µM
O=C1c2ccccc2C(=O)c2cc(N3CCCCC3)ccc21	FMDV inh 10µM (no result: Sm TGR block)
CCCCN1CCCC1C(=O)Nc1c(C)cc(C)cc1C (configuration not stated)	none (no result: RE007 growth inh, FMDV inh, Sm TGR block)
Cc1ccc(S(=O)(=O)c2cn(Cc3cccc(F)c3)c3cc(N4CCCC4)c(F)cc3c2=O)cc1	none (no result: RE007 growth inh)
CCC(=O)N(CCC(c1ccc(C)cc1)c1ccco1)Cc1ccco1 (configuration not stated)	Sm TGR block 14µM
CC(=O)Oc1cc2c(C(=O)NCCCN3CCOCC3)c(C)oc2c2ccccc12	Sm TGR block 35µM
O=C(c1cnn2c(C(F)(F)F)cc(-c3ccccc3)nc12)N1CCCCC1c1cccnc1 (configuration not stated)	none (no result: Sm TGR block)
CS(=O)(=O)N1CC(C(=O)NN)Oc2ccc(Cl)cc21 (configuration not stated)	none
Cc1cccc(C)c1NC(=O)CNC(=O)c1ccc(S(=O)(=O)NCc2ccco2)cc1	Sm TGR block 20µM
COc1ccccc1OCC#CCN1CCCCCC1	none
CCOC(=O)C1CCN(C(c2ccccn2)c2c(C)[nH]c3ccccc23)CC1 (configuration not stated)	Sm TGR block 0.28µM
COc1ccc(CNC(=O)C(C)N2C(=O)NC(c3ccccc3)(c3ccccc3)C2=O)cc1 (configuration not stated)	none
